Screens (PubChem BioAssay)
This is one part of a sample in which hits are shown more often than they occur.
12-hLO inh: inhibitors of human 12-lipoxygenase (ALOX12). P18054. purified 12-hLO, xylenol orange hydroperoxide absorbance. Potency, µM (series often up to 57.1 µM), hits mostly inhibitors. actives 0.12% (n = 150,000). AID 1452; note: nearly all actives have a fitted effect of over 55% in size
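Purified human 12hLO (150 nM final) was preincubated with compounds for 15 min at room temperature in 25 mM Hepes pH 7.0, 0.01% Triton X-100, then reacted with 40 uM arachidonic acid for 30 min. Hydroperoxide was detected with ferrous iron/xylenol orange.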
IMPase inh: cell-permeable inhibitors of inositol monophosphatase (IMPase); P97697; CHO-M1 cells, IP1 accumulation, HTRF TR-FRET ratio; inhibition (IP1 accumulation), % at 46.1 µM; 120,000 tested, under 10 active; active = well fitted curve in the direction sought with a large enough effect in the signal ratio, not every such curve was filed as active; inconclusive = small, poorly fitted or top-dose-only effect, or a change in a side signal; inactive = no such curve, though single readings can be large or run the other way; the % refers to the signal ratio;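 note: cells stimulated with carbachol in lithium chloride buffer; higher means more IMPase inhibition seen as more IP1 and lower FRET ratio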
Target sequence (P97697 whole entry, looked up): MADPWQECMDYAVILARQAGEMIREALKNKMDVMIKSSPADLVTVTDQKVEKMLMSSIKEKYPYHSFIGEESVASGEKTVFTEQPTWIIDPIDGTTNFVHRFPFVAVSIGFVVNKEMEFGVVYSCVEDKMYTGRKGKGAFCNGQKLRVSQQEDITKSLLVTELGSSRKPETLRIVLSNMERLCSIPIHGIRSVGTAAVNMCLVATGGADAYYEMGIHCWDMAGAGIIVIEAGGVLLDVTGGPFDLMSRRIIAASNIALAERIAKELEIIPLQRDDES
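Carbachol-driven Gq signalling in CHO-M1 cells (2000/well) generates IP1. Compounds that block IMPase raise IP1 and so reduce the FRET signal from Eu-anti-IP1 and d2-IP1 after a 10 min room-temperature lysis.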
IMPase Li cell: membrane-permeable IMPase blocker, potentiated with lithium; CHO-M1 cells, IP1 TR-FRET (IP-One), carbachol + lithium; Potency, µM (highest dose often 59.4 µM), actives largely listed as inhibitors; actives 0.35% (n = 210,000); AID 1457;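 note: IP1 builds up when IMPase is blocked and the TR-FRET signal falls; nearly all actives have a fitted effect of over 50% in size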
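Readout is a homogeneous TR-FRET IP1 immunoassay (Ex 320, Em 665 and 620), where raised cytosolic IP1 lowers signal. Cells were CHO-M1 treated 30 min at 37C with test compounds plus a little lithium; AC50 values came from Hill-equation fitting.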
PNC inhibitor: perinucleolar compartment assembly inhibition; PC3M PTB-GFP, PNC prevalence imaging, 16 h; hits give low values; activity change (PNC), negative = inhibition, % at 10 µM; actives 3.1% (n = 140,000); AID 2417;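 active = readout at or below -70, meaning at least 70% loss of cells showing the perinucleolar compartment, a nuclear body marking cancer cells; inconclusive = readout between -30 and a set limit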
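Read-out is percentage of cells bearing a perinucleolar compartment, from automated 20x imaging of fixed, Hoechst-stained PC3M PTB-GFP cells. Cells were seeded 4 h, then exposed 16 h to compound (23 nl of library stock) in duplicate plates.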
Large screens that a line does not name were inactive. Unless noted, calls come from the whole dose curve; as a rule, active = well fitted curve in the direction sought with a large enough effect; inconclusive = small, poorly fitted or top-dose-only effect, or another doubt; inactive = no such curve, though single readings can be large; an effect the other way counts as inactive or inconclusive.

CCc1nnc(NC(=O)CSc2ccc(-c3ccc(F)cc3)nn2)s1	none (no result: 12-hLO inh, IMPase inh, PNC inhibitor)
Cc1c(C(=O)Nc2ccncc2)sc2nc(-c3ccc(F)cc3)cn12	IMPase inh inconclusive, PNC inhibitor inconclusive
O=C(c1ccco1)N1CCC2(CCCN(Cc3ccncc3)C2)CC1	none (no result: IMPase inh, PNC inhibitor)
CC1C[C@@]2(NC(=O)NC2=O)C(C)CN1C (stereo partly specified)	PNC inhibitor -100
O=c1c(-c2ccccc2)nc2cncnc2n1Cc1ccccc1Cl	none (no result: IMPase inh, PNC inhibitor)
O=C(NCCO)c1ccc(-n2c(=O)c(=O)[nH]c3ccccc32)cc1	none (no result: IMPase inh, IMPase Li cell, PNC inhibitor)
CN1CCCC(CC2Oc3ccccc3Sc3ccccc32)C1 (stereo unspecified)	none (no result: IMPase inh)
Nc1ccc2nc(-c3ccc(Cl)cc3)[nH]c2c1	IMPase Li cell 10µM
Cc1ccc(S(=O)(=O)NCCCC(=O)C=[N+]=[N-])cc1	PNC inhibitor -109
COC(=O)/C=c1\sc2ncnn2c1=O	PNC inhibitor -81
COc1ccc(CCNC(=O)NC2CCCCC2)cc1OC	PNC inhibitor -81
O=C(O)C=C1C2CC3CC(C2)CC1C3	PNC inhibitor -82
CCN(CC)S(=O)(=O)c1ccc(-c2nnco2)cc1	PNC inhibitor -100
CCN1CCN(CCCNC(=O)c2cn(CCOC)c(=O)c3c2c2ccccc2n3C)CC1	PNC inhibitor -101
Oc1ccc(CN2CCN(c3ccccc3)CC2)c2cccnc12	PNC inhibitor -100
CC(C)(C)c1ccc(C(=O)N2CCC(=O)N(C(COCc3ccccc3)Cc3ccccc3)CC2)cc1 (stereo unspecified)	PNC inhibitor -115 (no result: IMPase inh)
O=C(NC(=S)N1CCN(c2ccccn2)CC1)c1ccccc1	PNC inhibitor -92 (no result: IMPase inh)
COc1ccc(C2CC(c3c(O)cc(C)oc3=O)=NCCS2)c(OC)c1 (stereo unspecified)	PNC inhibitor -113.7
Cc1cc(C)cc(NC(=O)c2ccc(CSc3nnc(C)s3)cc2)c1	none
COCCCn1c(SCC(=O)NC2CCCC2)nnc1-c1ccco1	PNC inhibitor -107
Cc1cc(C)cc(NC(=O)C(=O)NCc2ccccn2)c1	PNC inhibitor -84 (no result: IMPase inh)
CC1CC2(NC(=O)NC2=O)C(C)CN1C (stereo unspecified)	PNC inhibitor inconclusive
CCOC(=O)C1(CC)NC(c2ccc(OC)cc2OC)C2C(=O)N(C)C(=O)C21 (stereo unspecified)	none (no result: 12-hLO inh, IMPase inh, PNC inhibitor)
CCc1nnc(NC(=O)CSc2nnc(-c3cccnc3)n2CC)s1	PNC inhibitor -104
COc1ccccc1NS(=O)(=O)c1ccc(S(=O)(=O)N2CCOCC2)cc1	none (no result: 12-hLO inh, IMPase inh, PNC inhibitor)
Cc1cccnc1NC(=O)CSc1nnc(Cc2ccccc2)o1	none
Nc1ccc(-c2nc3ccc(N)cc3[nH]2)cc1	none (no result: 12-hLO inh, IMPase inh, PNC inhibitor)
CCN(CC)S(=O)(=O)c1cccc(NC(=O)CSc2nnc(N)s2)c1	none (no result: 12-hLO inh, IMPase inh, PNC inhibitor)
CC(C)NC(=O)CSc1nncn1-c1ccccc1	PNC inhibitor -97
NC(=O)Nc1cccc2ccccc12	PNC inhibitor -105 (no result: IMPase inh)
CCN(CC)C(C)CN1c2ccccc2Sc2ccccc21 (stereo unspecified)	12-hLO inh 13µM (no result: IMPase inh, PNC inhibitor)
Clc1ccccc1Cn1nnc(-c2ccccc2)n1	none (no result: 12-hLO inh, IMPase inh, PNC inhibitor)
CO[C@H]1C[C@@H]2CC[C@@H](C)[C@@](O)(O2)C(=O)C(=O)N2CCCC[C@H]2C(=O)OC([C@H](C)C[C@@H]2CC[C@@H](O)[C@H](OC)C2)CC(=O)[C@H](C)/C=C(\C)[C@@H](O)[C@@H](OC)C(=O)[C@H](C)C[C@H](C)/C=C/C=C/C=C/1C (stereo partly specified)	none (no result: IMPase inh, PNC inhibitor)
OC1C2COC(O2)[C@H](O)C1O (stereo partly specified)	none (no result: IMPase inh, PNC inhibitor)
O=C(CN1CCCC1)N1c2ccccc2C=Cc2ccccc21	none (no result: 12-hLO inh, IMPase inh, PNC inhibitor)
Cc1ccc(CNS(=O)(=O)c2ccc3c(c2)OCCO3)cc1	PNC inhibitor -101 (no result: IMPase inh)
COc1ccc(CNC(=O)c2csc(Cc3ccc(OC)cc3)n2)cc1	none
CC(C)c1nnc(SCC(=O)NCc2ccc3c(c2)OCO3)n1C	PNC inhibitor -100
COC(=O)CSc1nc(-c2cccs2)ccc1C#N	IMPase inh inconclusive, IMPase Li cell 25µM
CC(C)(C)OC(=O)NCCCCC1=CC2=CC(=O)C(C)(OC(=O)C3CCCC3)C(=O)C2=CO1 (stereo unspecified)	none (no result: IMPase inh, PNC inhibitor)
CCc1nnc(NC(=O)CSc2ncnc3c2cnn3-c2ccc(OC)cc2)s1	IMPase Li cell 10µM
Cc1cc2cc3c(cc2nc1SCC(=O)N1c2ccccc2CC1C)OCO3 (stereo unspecified)	PNC inhibitor -100.0
O=C(Cc1ccccc1I)Nc1ccccc1	none (no result: IMPase inh, PNC inhibitor)
COc1ccc(CCNC(=O)CCCOc2ccc(C)cc2)cc1OC	none (no result: IMPase inh)
COc1cccc(C=Nc2ccccc2C(=O)Nc2ccccc2)c1O	PNC inhibitor -110 (no result: IMPase inh)
CCOC(=O)C1CCCN(C(=O)c2cc3nc(-c4cccc(OC)c4)cc(C(F)(F)F)n3n2)C1 (stereo unspecified)	PNC inhibitor -80
CC(Oc1ccccc1F)C(=O)Nc1ccc2ccccc2c1 (stereo unspecified)	IMPase inh inconclusive, PNC inhibitor -87
CCN(CC(=O)NCc1cccs1)S(=O)(=O)c1cccc(C(C)=O)c1	PNC inhibitor -83
Cc1ccc(NC(=O)CN(c2ccc(Cl)cc2)S(=O)(=O)c2cc([N+](=O)[O-])ccc2Cl)c(C)c1	none (no result: 12-hLO inh, IMPase inh, PNC inhibitor)
O=C(O)CC12CSc3[nH]c(=O)sc3C1c1ccccc1OC2=O (stereo unspecified)	PNC inhibitor -84
C=C(C)COc1ccc(-c2[nH]ncc2Oc2cccc(OC)c2)c(O)c1	12-hLO inh inconclusive
N#Cc1c(SCC(N)=O)nsc1SCc1ccccc1Cl	none
CCN(CC)C(=O)N1c2ccccc2C=Cc2ccccc21	PNC inhibitor -105
O=C(Nc1ccc2c(c1)CCC2)c1ccccc1	none
CCn1c(CSc2nc(C)cc(C)n2)nnc1SCC(=O)Nc1ccccc1	PNC inhibitor inconclusive
CN1CCN(Cc2c(O)c(Cl)cc3c(-c4ccccc4)cc(=O)oc23)CC1	none
CC1Cc2ccccc2N1C(=O)CSc1nc2cc3c(cc2cc1C#N)OCO3 (stereo unspecified)	none
COc1ccc(C)cc1S(=O)(=O)N(C)CC(=O)Nc1ccccc1	PNC inhibitor -108
CCn1c(SCC(=O)OC)nnc1-c1ccccc1	none (no result: 12-hLO inh, IMPase inh, PNC inhibitor)
Cc1ccc(NC(=O)C2CCN(S(=O)(=O)c3c(C)[nH]c(=O)[nH]c3=O)CC2)cc1	PNC inhibitor -98
Cc1ccc2nc(N3C(=O)C(O)=C(C(=O)c4ccc(C)o4)C3c3cccc(O)c3)sc2c1 (stereo unspecified)	IMPase Li cell 8.9µM (no result: 12-hLO inh, IMPase inh, PNC inhibitor)
c1coc(-c2ncc[nH]2)c1	PNC inhibitor -97
CCn1c(=O)c(C(=O)Nc2ccccc2C)c(O)c2ccccc21	PNC inhibitor -100
